Values without a mark were called inactive. The list shows a part of the results. Calls of active or inactive are those of the source.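 The calls were made as follows, unless noted: active = mean inhibition across replicates above the hit cutoff set by the earlier primary screen (cut at about 15% in these data); inactive = the rest.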
How the values were obtained:
[1] = biological target: Platelet-activating factor acetylhydrolase (Homo sapiens) (UniProt Q13093); assay: pPAFAH (PLA2G7) enzyme inhibitors, confirmation, biochemical, fluorescence polarization, human (AID 463230;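 active = mean inhibition of the triplicate above the hit cutoff set for the earlier primary screen, cut at about 25% in these data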;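 also: 0% = enzyme with DMSO and 100% = wells lacking pPAFAH enzyme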); conditions: recombinant pPAFAH, FP-Rh probe fluorescence polarization; at 3.39 µM; active compounds read high
Platelet-activating factor acetylhydrolase (Homo sapiens), sequence (Q13093 whole entry, looked up): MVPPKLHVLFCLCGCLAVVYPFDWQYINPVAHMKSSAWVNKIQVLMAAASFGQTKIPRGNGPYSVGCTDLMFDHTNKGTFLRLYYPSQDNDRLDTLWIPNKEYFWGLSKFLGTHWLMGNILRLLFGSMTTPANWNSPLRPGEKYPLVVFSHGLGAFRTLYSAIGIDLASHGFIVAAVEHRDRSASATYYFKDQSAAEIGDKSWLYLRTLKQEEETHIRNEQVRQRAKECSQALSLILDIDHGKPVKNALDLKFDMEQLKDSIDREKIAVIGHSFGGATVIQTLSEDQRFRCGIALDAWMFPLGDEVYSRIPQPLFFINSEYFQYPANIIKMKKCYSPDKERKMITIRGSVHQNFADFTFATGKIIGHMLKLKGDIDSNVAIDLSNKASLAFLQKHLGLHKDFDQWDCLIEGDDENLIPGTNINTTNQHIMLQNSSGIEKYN

[2] = biological target: (Lyso)-N-acylphosphatidylethanolamine lipase (Mus musculus) (UniProt Q8VD66); assay: ABHD4 inhibitors, retest, confirmation, biochemical, fluorescence polarization, mouse (AID 720658;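 active = mean inhibition across replicates above the hit cutoff set in the primary screen, cut at about 30% in these data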;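 also: 0% = wild-type ABHD4 with DMSO and 100% = catalytically dead S159A mutant with DMSO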); conditions: purified mABHD4, FP-Rh probe fluorescence polarization; at 8.92 µM; active compounds read high
(Lyso)-N-acylphosphatidylethanolamine lipase (Mus musculus), sequence (Q8VD66 whole entry, looked up): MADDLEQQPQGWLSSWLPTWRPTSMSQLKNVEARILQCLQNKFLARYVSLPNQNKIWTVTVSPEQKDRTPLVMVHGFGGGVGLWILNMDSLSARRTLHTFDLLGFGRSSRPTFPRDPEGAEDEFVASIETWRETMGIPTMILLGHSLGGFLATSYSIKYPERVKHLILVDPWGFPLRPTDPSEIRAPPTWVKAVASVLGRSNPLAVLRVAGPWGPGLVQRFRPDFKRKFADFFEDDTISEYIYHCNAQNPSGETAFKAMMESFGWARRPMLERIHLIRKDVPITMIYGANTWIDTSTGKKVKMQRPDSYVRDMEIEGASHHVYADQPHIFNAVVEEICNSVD

[3] = biological target: Protein-arginine deiminase type-4 (Homo sapiens) (UniProt Q9UM07); assay: human PAD4 inhibitors, confirmation, biochemical, fluorescence polarization (AID 488796); conditions: recombinant PAD4, RCA probe fluorescence polarization; at 6.36 µM; active compounds read high;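 also: inhibitors block active-site labeling by the probe so polarization falls; 0% = PAD4 with probe and DMSO and 100% = probe without PAD4 enzyme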
Protein-arginine deiminase type-4 (Homo sapiens), sequence (Q9UM07 whole entry, looked up): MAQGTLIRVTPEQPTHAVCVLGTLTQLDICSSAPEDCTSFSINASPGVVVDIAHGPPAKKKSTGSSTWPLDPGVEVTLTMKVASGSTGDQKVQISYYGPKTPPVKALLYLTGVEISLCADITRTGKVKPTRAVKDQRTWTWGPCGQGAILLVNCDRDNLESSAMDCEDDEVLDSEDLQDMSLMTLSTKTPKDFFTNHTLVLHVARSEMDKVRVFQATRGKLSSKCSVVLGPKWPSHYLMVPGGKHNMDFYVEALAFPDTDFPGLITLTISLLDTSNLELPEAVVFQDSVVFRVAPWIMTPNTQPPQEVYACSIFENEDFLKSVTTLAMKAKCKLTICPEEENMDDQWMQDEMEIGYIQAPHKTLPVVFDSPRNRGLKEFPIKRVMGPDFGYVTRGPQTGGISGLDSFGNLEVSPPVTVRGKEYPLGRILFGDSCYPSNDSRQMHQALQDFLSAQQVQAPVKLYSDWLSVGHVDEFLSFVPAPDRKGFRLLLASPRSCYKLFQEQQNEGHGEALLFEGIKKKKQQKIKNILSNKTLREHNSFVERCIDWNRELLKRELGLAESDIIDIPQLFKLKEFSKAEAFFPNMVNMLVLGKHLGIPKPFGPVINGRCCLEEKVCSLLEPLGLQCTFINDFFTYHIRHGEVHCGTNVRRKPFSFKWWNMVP

[4] = biological target: Receptor-interacting serine/threonine-protein kinase 2 (Homo sapiens) (UniProt O43353); assay: NOD2-RIPK2 binding disruptors, retest, confirmation, fluorescence, CHO cells, BLA complementation, triplicate (AID 624370;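 active = mean inhibition across replicates above a set limit taken from the earlier primary screen, cut at about 21% in these data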;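 also: 0% = DMSO-only wells and the high end = clavulanate BLA-blocked wells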); conditions: CCF4 FRET, at 4.98 µM, active compounds read high
[5] = beta-lactamase reporter inhibitors in CHO cells, confirmation, artefact control for NOD2-RIPK2 interaction inhibitor project, cell-based, CHO-K1 CMV-bla, CCF4 FRET, fluorescence (AID 624371;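 active = mean inhibition above the low-control mean inhibition plus three low-control SD, cut at about 11% in these data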;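 also: 0% = DMSO only wells and 100% = clavulanate high control wells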); conditions: CCF4 FRET ratio, counterscreen, at 4.98 µM, active compounds read high
[6] = compounds interfering with TAMRA-BSA probe, counter-screen for TCR-CD3 interaction inhibitor project, biochemical, fluorescence, TAMRA-labeled BSA (AID 652035; in the data active = inhibition above about 23%;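 also: 0% = buffer low control and 100% = reference high control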); conditions: TAMRA-labeled BSA probe fluorescence counterscreen; at 9.4 µM; active compounds read high
[7] = tested on: T-cell receptor (TCR)-CD3 interaction, human; assay: TCR-CD3 interaction inhibitors, retest, confirmation, biochemical, fluorescence, TAMRA-labeled TCR probe (AID 652036; in the data active = inhibition above about 19%); conditions: TAMRA-labeled TCR probe fluorescence binding assay; at 9.4 µM; active compounds read high
[8] = biological target: Serine protease HTRA1 (Homo sapiens) (UniProt Q92743); assay: HTRA1 protease inhibitors, retest, confirmation, biochemical, fluorescence polarization (AID 540248;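 active = mean inhibition over three repeats above a set limit taken from the earlier primary screen, cut at about 37% in these data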;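 also: 0% = HTRA1 with DMSO and 100% = wells lacking HTRA1; inhibitors block probe binding so polarization drops and inhibition rises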); conditions: recombinant HTRA1, FP-rhodamine activity-based probe, at 5.96 µM, active compounds read high
[9] = growth loss of phage-infected E. coli expressing H. pylori AddAB, confirmation, AddAB inhibitor project, absorbance, E. coli V3065, T4 phage, triplicate (AID 488942;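 active = mean inhibition above a set limit taken from the earlier primary screen, cut at about 13% in these data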;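 also: higher means less bacterial growth since AddAB block lets phage replicate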); conditions: OD, at 11.9 µM, active compounds read high, T4 phage with gene 2 nonsense mutations
[10] = growth loss of RecBCD+ E. coli with mutant T4 phage, counter-screen for AddAB inhibitor project, absorbance, V66 E. coli (AID 488955;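 active = mean inhibition above the mean of solvent-only control wells plus 3 SD, cut at about 4% in these data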;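 also: optical density read after an 18 h incubation at 37 °C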); conditions: OD growth, at 11.9 µM, active compounds read high
[11] = bacterial viability inhibition counter-screen, confirmation, counter-screen for AddAB inhibitor project, absorbance (AID 488956; in the data active = inhibition above about 25%); conditions: absorbance (AddAB counterscreen), at 11.9 µM, active compounds read high
[12] = tested on: transactivating tegument protein VP16 (Human herpesvirus 1); assay: VP16 transactivation reporter inhibitors, counter-screen for SRC2 inhibitor project, cell-based, luminescence, single concentration (AID 652007; in the data active = inhibition above about 36%); conditions: cell-based VP16 transactivation luciferase reporter, at 8.9 µM, active compounds read high
[13] = biological target: Nuclear receptor coactivator 2 (Homo sapiens) (UniProt Q15596); assay: SRC2 coactivator transcriptional activity inhibitors, confirmation, cell-based, luminescence, HEK293, triplicate (AID 652008;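 active = mean inhibition above 46.5%, the solvent-only control mean plus 3 SD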;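 also: 0% = DMSO-treated cells and 100% = Gossypol at 36 µM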); conditions: HEK293 GAL4-SRC2 luciferase reporter, at 8.9 µM, active compounds read high
Nuclear receptor coactivator 2 (Homo sapiens), sequence (Q15596 whole entry, looked up, the tested form may be a part): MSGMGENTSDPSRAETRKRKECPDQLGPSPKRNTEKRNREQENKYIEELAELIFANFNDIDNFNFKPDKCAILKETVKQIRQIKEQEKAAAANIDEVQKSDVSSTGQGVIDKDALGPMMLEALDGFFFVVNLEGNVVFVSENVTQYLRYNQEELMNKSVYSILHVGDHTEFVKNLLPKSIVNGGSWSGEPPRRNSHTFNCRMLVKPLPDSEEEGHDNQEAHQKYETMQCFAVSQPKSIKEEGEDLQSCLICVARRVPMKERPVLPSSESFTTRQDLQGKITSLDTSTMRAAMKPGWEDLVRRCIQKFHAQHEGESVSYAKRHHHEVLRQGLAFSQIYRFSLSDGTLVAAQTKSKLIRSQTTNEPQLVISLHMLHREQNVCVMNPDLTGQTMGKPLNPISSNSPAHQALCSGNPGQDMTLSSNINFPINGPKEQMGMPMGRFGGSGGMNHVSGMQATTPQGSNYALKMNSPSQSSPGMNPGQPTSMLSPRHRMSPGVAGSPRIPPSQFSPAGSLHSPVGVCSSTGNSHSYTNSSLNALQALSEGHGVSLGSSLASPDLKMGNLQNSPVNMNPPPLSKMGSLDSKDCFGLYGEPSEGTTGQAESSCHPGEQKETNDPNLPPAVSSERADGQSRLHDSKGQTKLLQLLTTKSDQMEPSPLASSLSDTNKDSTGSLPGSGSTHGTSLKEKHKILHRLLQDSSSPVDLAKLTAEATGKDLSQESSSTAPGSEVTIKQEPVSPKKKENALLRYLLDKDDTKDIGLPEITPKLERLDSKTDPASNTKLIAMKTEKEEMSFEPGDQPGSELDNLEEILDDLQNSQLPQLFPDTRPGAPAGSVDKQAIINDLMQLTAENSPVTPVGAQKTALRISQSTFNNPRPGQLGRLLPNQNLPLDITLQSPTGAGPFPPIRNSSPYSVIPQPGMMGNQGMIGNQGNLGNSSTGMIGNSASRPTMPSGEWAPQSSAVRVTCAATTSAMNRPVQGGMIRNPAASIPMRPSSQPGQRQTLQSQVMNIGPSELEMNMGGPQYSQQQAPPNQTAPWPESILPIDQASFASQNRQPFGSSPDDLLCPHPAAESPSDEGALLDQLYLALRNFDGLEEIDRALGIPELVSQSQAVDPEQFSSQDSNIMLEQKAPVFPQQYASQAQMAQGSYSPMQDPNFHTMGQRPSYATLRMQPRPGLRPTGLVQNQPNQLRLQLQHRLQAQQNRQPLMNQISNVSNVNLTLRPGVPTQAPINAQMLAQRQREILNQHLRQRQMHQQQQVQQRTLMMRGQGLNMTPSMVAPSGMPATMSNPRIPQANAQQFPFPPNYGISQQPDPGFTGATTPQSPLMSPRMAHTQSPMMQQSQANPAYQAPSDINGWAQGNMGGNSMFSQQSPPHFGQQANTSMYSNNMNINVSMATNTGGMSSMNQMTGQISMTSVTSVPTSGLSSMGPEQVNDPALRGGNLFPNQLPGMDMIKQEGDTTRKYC

[14] = biological target: Platelet-activating factor acetylhydrolase IB subunit alpha1 (Homo sapiens) (UniProt Q15102); assay: PAFAH1B3 enzyme inhibitors, confirmation, biochemical, fluorescence polarization, human (AID 493032;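 active = average inhibition over triplicate runs above the hit cutoff set in the earlier primary screen, cut at about 25% in these data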;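 also: 0% = enzyme with DMSO and 100% = wells lacking PAFAH1B3 protein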); conditions: recombinant PAFAH1B3, FP-Rh activity-based probe, at 3.39 µM, active compounds read high
Platelet-activating factor acetylhydrolase IB subunit alpha1 (Homo sapiens), sequence (Q15102 whole entry, looked up): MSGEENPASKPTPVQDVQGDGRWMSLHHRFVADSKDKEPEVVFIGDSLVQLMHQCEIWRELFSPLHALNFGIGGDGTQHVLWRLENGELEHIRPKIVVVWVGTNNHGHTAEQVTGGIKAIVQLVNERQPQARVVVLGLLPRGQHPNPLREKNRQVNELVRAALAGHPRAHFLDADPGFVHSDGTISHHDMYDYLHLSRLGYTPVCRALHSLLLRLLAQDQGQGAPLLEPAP

[15] = biological target: Photoreceptor-specific nuclear receptor (Homo sapiens) (UniProt Q9Y5X4); assay: NR2E3 agonist confirmation in cells, cell-based, luminescence, CHO-S two-hybrid (AID 624378;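 active = average inhibition above a cutoff equal to the mean inhibition of all tested compounds plus one SD, cut at about 70% in these data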;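 also: 0% = DMSO in NR2E3 cells and 100% = DMSO in cells lacking NR2E3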); conditions: CHO-S mammalian two-hybrid NR2E3-NCOR, luciferase luminescence; at 3.98 µM; active compounds read high
Photoreceptor-specific nuclear receptor (Homo sapiens), sequence (Q9Y5X4 whole entry, looked up, the tested form may be a part): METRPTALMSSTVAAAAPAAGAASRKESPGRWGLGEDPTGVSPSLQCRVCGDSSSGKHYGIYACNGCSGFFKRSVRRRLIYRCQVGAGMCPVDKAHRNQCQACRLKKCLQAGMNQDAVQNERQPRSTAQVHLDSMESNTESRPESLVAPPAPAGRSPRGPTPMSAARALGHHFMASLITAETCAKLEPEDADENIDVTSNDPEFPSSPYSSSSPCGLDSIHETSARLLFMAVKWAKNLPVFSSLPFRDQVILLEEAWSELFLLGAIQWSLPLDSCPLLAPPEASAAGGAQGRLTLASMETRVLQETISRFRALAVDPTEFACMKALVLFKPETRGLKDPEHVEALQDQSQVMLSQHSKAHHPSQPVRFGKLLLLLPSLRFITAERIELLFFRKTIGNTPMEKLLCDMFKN

[16] = GAL4-VP16 reporter modulators, confirmation, counter-screen for NR2E3 agonist project, cell-based, luminescence, CHO-S, high throughput (AID 624379;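 active = mean inhibition above a cutoff equal to the average over all tested compounds plus one standard deviation, cut at about 70% in these data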;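 also: 0% = DMSO with VP16-transfected cells and 100% = DMSO with cells lacking VP16; higher means less reporter light so more repression of VP16 activity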); conditions: CHO-S GAL4-VP16 luciferase reporter, at 3.98 µM, active compounds read high
[17] = growth loss of phage-infected RecBCD+ E. coli, confirmation, RecBCD inhibitor project, absorbance, E. coli V66, T4 gene 2 phage (AID 651982;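 active = mean inhibition over triplicates exceeding the hit threshold derived in the original primary screen, cut at about 11% in these data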); conditions: E. coli V66 + T4 2- phage, growth OD; at 11.9 µM; active compounds read high
[18] = E. coli viability inhibition, counter-screen for RecBCD inhibitor project, absorbance, high throughput (AID 651983; in the data active = inhibition above about 20%;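 also: E. coli strain V66 grown with compound alone and no phage infection; 0% = bacteria with DMSO vehicle only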); conditions: absorbance (OD) growth, at 11.9 µM, active compounds read high
[19] = growth loss of phage-infected AddAB-carrying E. coli, confirmation, counter-screen for RecBCD inhibitor project, absorbance, E. coli V3065, T4 phage (AID 651984;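 active = mean inhibition above the solvent-only control wells' mean plus 3 SD, cut at about 22% in these data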;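 also: higher means less bacterial growth from phage killing when AddAB is blocked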); conditions: E. coli expressing H. pylori AddAB + T4 phage, OD growth; at 11.9 µM; active compounds read high; gene 2 mutant T4, recBCD-deleted host
[20] = Gal4-VP16 luciferase reporter inhibitors, counter-screen for COUP-TFII antagonist project, cell-based, luminescence, HEK293 (AID 687007; in the data active = inhibition above about 13%); conditions: at 8.5 µM, active compounds read high
[21] = biological target: COUP transcription factor 2 (Homo sapiens) (UniProt P24468); assay: NR2F2 transcriptional activity inhibitors, confirmation, cell-based, luciferase reporter, HEK293, triplicate (AID 687008;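 active = mean inhibition over three repeats above a set limit taken from the earlier primary screen, cut at about 38% in these data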;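 also: 100% = cells given the luciferase reporter alone without the COUP-TF2 vector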); conditions: HEK293 NGFI-A luciferase reporter, luminescence; at 8.5 µM; active compounds read high
[22] = biological target: Nuclear receptor coactivator 3 (Homo sapiens) (UniProt Q9Y6Q9); assay: SRC3 coactivator transcriptional activity inhibitors, confirmation, cell-based, luminescence, quadruplicate (AID 588792;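 active = mean inhibition over 43.08%, the solvent-only control mean plus 3 SD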;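 also: 0% = DMSO treated cells and 100% = gossypol at 36 µM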); conditions: HEK293 GAL4-SRC3 luciferase reporter, at 3.6 µM, active compounds read high
Nuclear receptor coactivator 3 (Homo sapiens), sequence (Q9Y6Q9 whole entry, looked up, the tested form may be a part): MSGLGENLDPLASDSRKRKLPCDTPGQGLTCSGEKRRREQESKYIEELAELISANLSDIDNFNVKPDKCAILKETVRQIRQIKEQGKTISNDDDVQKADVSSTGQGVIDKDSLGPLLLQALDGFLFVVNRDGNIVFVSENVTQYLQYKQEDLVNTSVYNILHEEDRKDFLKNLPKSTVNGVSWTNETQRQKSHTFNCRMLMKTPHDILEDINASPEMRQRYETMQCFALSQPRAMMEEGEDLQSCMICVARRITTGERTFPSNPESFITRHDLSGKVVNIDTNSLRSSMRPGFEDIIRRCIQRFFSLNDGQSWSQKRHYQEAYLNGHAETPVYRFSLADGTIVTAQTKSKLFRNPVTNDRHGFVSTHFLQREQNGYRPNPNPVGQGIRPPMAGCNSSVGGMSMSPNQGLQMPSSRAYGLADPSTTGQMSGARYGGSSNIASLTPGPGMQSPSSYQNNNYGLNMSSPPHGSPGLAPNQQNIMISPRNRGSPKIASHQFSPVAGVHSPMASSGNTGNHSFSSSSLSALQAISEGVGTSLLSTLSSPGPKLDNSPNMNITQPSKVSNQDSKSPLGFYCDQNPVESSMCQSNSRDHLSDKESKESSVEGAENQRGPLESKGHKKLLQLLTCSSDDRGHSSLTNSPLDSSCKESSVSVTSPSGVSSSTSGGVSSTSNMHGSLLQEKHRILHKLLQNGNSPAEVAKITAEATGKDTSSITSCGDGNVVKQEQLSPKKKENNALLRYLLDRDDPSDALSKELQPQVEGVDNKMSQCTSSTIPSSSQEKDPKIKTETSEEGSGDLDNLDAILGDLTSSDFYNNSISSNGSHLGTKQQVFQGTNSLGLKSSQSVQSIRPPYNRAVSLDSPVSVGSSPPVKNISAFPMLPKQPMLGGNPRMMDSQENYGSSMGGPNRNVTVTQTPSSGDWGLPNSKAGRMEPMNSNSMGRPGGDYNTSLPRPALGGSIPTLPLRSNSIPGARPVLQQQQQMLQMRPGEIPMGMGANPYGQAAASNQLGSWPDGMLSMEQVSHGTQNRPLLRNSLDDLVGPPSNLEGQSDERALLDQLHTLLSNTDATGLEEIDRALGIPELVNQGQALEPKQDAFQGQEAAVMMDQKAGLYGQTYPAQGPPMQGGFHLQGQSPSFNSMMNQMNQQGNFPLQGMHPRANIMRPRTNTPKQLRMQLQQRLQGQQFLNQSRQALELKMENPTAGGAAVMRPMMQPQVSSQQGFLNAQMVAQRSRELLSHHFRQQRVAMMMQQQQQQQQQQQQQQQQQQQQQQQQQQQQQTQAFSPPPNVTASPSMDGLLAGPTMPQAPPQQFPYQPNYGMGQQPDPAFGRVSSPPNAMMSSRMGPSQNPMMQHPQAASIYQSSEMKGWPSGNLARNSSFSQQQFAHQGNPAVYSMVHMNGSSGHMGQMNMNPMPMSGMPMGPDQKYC

[23] = tested on: transactivating tegument protein VP16 (Human herpesvirus 1), Gal4-VP16 luciferase reporter; assay: VP16 transactivation inhibitors, counter-screen for SRC3 inhibitor project, cell-based, luminescence, high throughput (AID 588794; in the data active = inhibition above about 30%); conditions: mammalian cells, VP16-driven luciferase reporter luminescence; at 3.6 µM; active compounds read high
[24] = biological target: Nuclear receptor coactivator 1 (Homo sapiens) (UniProt Q15788); assay: SRC1 coactivator transcriptional activity inhibitors, confirmation, cell-based, luminescence, quadruplicate (AID 588820;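 active = mean inhibition above 46.68%, the untreated control wells mean plus 3 SD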;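 also: 0% = DMSO wells and 100% = gossypol 36 µM treated wells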); conditions: HEK293 GAL4-SRC1 luciferase reporter, at 3.6 µM, active compounds read high
[25] = VP16 transactivation inhibitors, counter-screen for SRC1 inhibitor project, cell-based, luminescence, high throughput (AID 588824; in the data active = inhibition above about 25%); conditions: cell-based VP16 transactivation luciferase luminescence; at 3.6 µM; active compounds read high

## CC(C)c1ccc(NC(=S)NNc2ccc(Cl)c(C(=O)O)c2)cc1
[1]
  inhibition: 11.9%
[2]
  inhibition: 19.4%

## COc1ccc(C2NC(=S)NC3=C2CCc2ccccc23)cc1OC (configuration not stated)
[3]
  inhibition: 22.5% (active)

## COc1cccc2c(C)c(C(=O)O)[nH]c12
[1]
  inhibition: 33% (active)
[2]
  inhibition: 34.5% (active)

## Cc1nn(C)cc1N1C(=O)c2cccc3c(N)ccc(c23)C1=O
[3]
  inhibition: 36.2% (active)
[4]
  inhibition: 24% (active)
[5]
  inhibition: 26.6% (active)
[6]
  inhibition: 52.9% (active)
[7]
  inhibition: 33.9% (active)
[2]
  inhibition: 40.4% (active)

## Cc1cc(/C=N/Nc2ccc([N+](=O)[O-])cn2)c(C)n1-c1cccc(C(=O)O)c1
[1]
  inhibition: 11.7%
[8]
  inhibition: 30.7%
[2]
  inhibition: 74.5% (active)

## c1ccc2c(C[n+]3csc4ccccc43)cccc2c1
[3]
  inhibition: 61.3% (active)

## CC(=O)N(c1ccc2oc(=O)sc2c1)S(=O)(=O)c1ccc(C)cc1
[3]
  inhibition: 10.9%

## CC(C)(C)NC(=O)NC(=O)COC(=O)CCC1CCCCC1
[3]
  inhibition: 2.14%

## CC1CCCN(C(=O)c2ccc3c(c2)C(=O)N(CCC2=CCCCC2)C3=O)C1 (configuration not stated)
[9]
  inhibition: -4.68%
[10]
  inhibition: -0.96%
[11]
  inhibition: -2.15%

## CNC(=S)NNC(=O)c1oc2nc(-c3ccccc3)cc(-c3ccco3)c2c1N
[3]
  inhibition: 2%
[8]
  inhibition: 11.5%
[6]
  inhibition: -11.2%
[7]
  inhibition: 30.5% (active)
[2]
  inhibition: 17.5%

## O=C(CN1CCCCCC1)Nc1ccc(Br)cc1Br
[3]
  inhibition: 3.01%

## CCCCNC(=O)Nc1c(C)cc(SC#N)cc1C
[3]
  inhibition: 35.6% (active)

## COc1cccc(NC(=O)C2c3cc(OC)c(OC)cc3C(=O)N(C)C2c2cccnc2)c1 (configuration not stated)
[3]
  inhibition: 8.92%

## CCC(C)Cn1c(O)cc2nn(-c3nc4ccccc4s3)c(=O)c-2c1C (configuration not stated)
[1]
  inhibition: 20.9%
[8]
  inhibition: 59.6% (active)
[12]
  inhibition: 86.8% (active)
[13]
  inhibition: 94.8% (active)
[2]
  inhibition: 54.4% (active)

## Cc1nc2ccc(NC(=O)C(F)(F)F)cc2o1
[3]
  inhibition: 4.72%

## CCCCNC(=O)C1(c2ccc(OC)cc2)CCOCC1
[3]
  inhibition: 8.6%

## CC(C)C(NC(=O)c1ccc(Cl)cc1)C(=O)O (configuration not stated)
[3]
  inhibition: -6.12%

## COc1ccccc1CNC(=O)C1CCN(c2nc3ccccc3o2)CC1
[3]
  inhibition: 5.44%

## CN1C(=O)c2cccc3c(N)ccc(c23)C1=O
[3]
  inhibition: 17.1% (active)
[2]
  inhibition: 31.5% (active)

## COC(=O)c1ccc(NC(=O)CSc2nncc3ccc(OC)c(OC)c23)cc1
[3]
  inhibition: 0.13%

## CCc1ccccc1NC(=S)Nc1cc(OC)c(NC(=O)C(C)C)cc1OC
[3]
  inhibition: 1.96%
[2]
  inhibition: -9.17%

## CC(C)n1cnc2c(NCc3ccccc3)cc(OCC3CCN(C)CC3)cc21
[3]
  inhibition: -10.7%

## CN1C(c2ccc(F)cc2)=CS/C1=C(/C#N)c1nnc2n1-c1ccccc1SC2
[14]
  inhibition: 20.9%

## CCCN(CCC)C(=O)C1c2ccccc2Oc2ccccc21
[8]
  inhibition: -8.94%

## CCOC(=O)c1ccc(NC(=O)Cn2cnc3cc(C)c(C)cc32)cc1
[9]
  inhibition: 24.2% (active)
[10]
  inhibition: 18.4% (active)
[11]
  inhibition: 21.4%
[15]
  inhibition: 96% (active)
[16]
  inhibition: 87.5% (active)
[17]
  inhibition: 13.5% (active)
[18]
  inhibition: 14.5%
[19]
  inhibition: 21.8% (active)
[12]
  inhibition: 19.5%
[13]
  inhibition: 36.7%
[20]
  inhibition: 8.87%
[21]
  inhibition: 62.9% (active)

## COc1ccc(C(=O)c2oc3ccc(Br)cc3c2NC(C)=O)cc1
[9]
  inhibition: -2.85%
[10]
  inhibition: -1.5%
[11]
  inhibition: -3.05%

## Nc1nonc1-n1nnc(C(=O)N/N=C/c2cc(Br)ccc2O)c1CSC1=NCCS1
[9]
  inhibition: 14.2% (active)
[10]
  inhibition: 16% (active)
[11]
  inhibition: 9.73%
[22]
  inhibition: 42.7%
[23]
  inhibition: 34.5% (active)
[24]
  inhibition: 41%
[25]
  inhibition: 33.4% (active)
[17]
  inhibition: 6.91%
[18]
  inhibition: 9.92%
[19]
  inhibition: 10.8%

## CC(=O)c1c(C)n([O-])c2ccccc2[n+]1=O
[9]
  inhibition: 100% (active)
[10]
  inhibition: 26.2% (active)
[11]
  inhibition: 89.7% (active)
[17]
  inhibition: 16.9% (active)
[18]
  inhibition: 21.4% (active)
[19]
  inhibition: 87.7% (active)

## O=C1c2ccccc2NC(c2ccc(-c3cccc(Cl)c3)o2)N1O (configuration not stated)
[9]
  inhibition: 17.5% (active)
[10]
  inhibition: 18.4% (active)
[11]
  inhibition: 13.2%
[17]
  inhibition: 13.7% (active)
[18]
  inhibition: 16.7%
[19]
  inhibition: 18.9%

— PubChem BioAssay
